Results on 14 molecules are retold here after PubChem BioAssay (NCI).

This is part of a sample that, as a whole, favours compounds with a hit. Of some 83,000 tested, about 20% had one in any assay.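 The endpoint reported here, percent growth, reads 100 for growth as untreated, 0 for no net growth and -100 for all cells dead.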 Unmarked numbers belong to inactive results. Calls of active or inactive are those of the source. Rule for the calls: active = growth percent below 10; inactive = the rest.

Test systems include NCI-H226 lung; NCI-H322M lung; HOP-62 NSCLC; NCI-H460 lung; HOP-92 NSCLC; NCI-H522 lung; 786-0 renal; COLO 205 colon; DU-145 prostate; A549/ATCC NSCLC.
Test in all cases: NCI-60 one-dose screen, 48 h (100 = growth as untreated, 0 = no growth, -100 = all killed)
Holding throughout (conditions): 10 µM unless noted

Regarding `COc1ccc(CNS(=O)(=O)/N=C2\NC(=O)NC2=C(Cl)Cl)cc1`, the growth in the test with NCI-H226 lung is 46.1%; in the test with NCI-H322M lung, 37.1%; with HOP-62 NSCLC it was 46.9%; in the test on NCI-H460 lung, 19%; in the test with HOP-92 NSCLC, -2.17% (active); in the test with NCI-H522 lung, 2.05% (active). Moreover, the growth in the test with 786-0 renal was 28.8%; in the test on COLO 205 colon it was 55.4%; in the test with DU-145 prostate, 27.9%.

Consider `c1ccc2c(NCCCN3CCOCC3)c3oc4ccccc4c3nc2c1`, for which the growth with NCI-H226 lung was -11.3% (active); in the test on NCI-H322M lung, -17.5% (active); in the test with HOP-62 NSCLC, -13.4% (active); in the test on NCI-H460 lung it was 0.606% (active); in the test on HOP-92 NSCLC it was -22.9% (active); in the test on NCI-H522 lung, -52.8% (active). The growth with A549/ATCC NSCLC was -62.1% (active); in the test on 786-0 renal, 6.38% (active); in the test on COLO 205 colon it was -67.8% (active); in the test with DU-145 prostate, 2.98% (active).

For the molecule `CN(C)S(=O)(=O)c1oc(-c2ccccc2)nc1C#N`, the growth is 98.2% in the test with NCI-H226 lung; 99.6% in the test on NCI-H322M lung; 99.6% with HOP-62 NSCLC; 109% with NCI-H460 lung; 74.2% in the test with HOP-92 NSCLC; -64.7% (active) in the test with NCI-H522 lung. Also, the results for the growth with 786-0 renal, in the test on COLO 205 colon and with DU-145 prostate were 66.1%, 75.9% and 34.7%, respectively.

With `Cc1nc(-c2cc3ccccc3oc2=O)ccc1C(=O)/C=C/c1ccc(N2CCOCC2)cc1`, the growth in the test on NCI-H226 lung was 88.3%; in the test with NCI-H322M lung it was 107%; with HOP-62 NSCLC it was 90.8%; in the test with NCI-H460 lung, 89.7%; with HOP-92 NSCLC it was 80%; in the test on NCI-H522 lung, 61.4%. For the same molecule, the growth was 75.3% in the test on 786-0 renal, 91.6% in the test with COLO 205 colon and 91.1% in the test with DU-145 prostate.

As to `COc1cc(/C=C/C(=O)c2cc(OC)c(OC)c(OC)c2)ccc1OCc1ccc(F)cc1`, the growth is 49.5% in the test with NCI-H226 lung; 49.7% with NCI-H322M lung; 54% in the test on NCI-H460 lung; 44.7% with HOP-92 NSCLC; 56.4% in the test with NCI-H522 lung; 51.2% in the test on A549/ATCC NSCLC. For the same molecule, the growth was 62.8% with 786-0 renal, 70% in the test with COLO 205 colon and 58.3% with DU-145 prostate.

In the case of `COc1cccc(N2CCN(c3ncnc4c3[nH]c3ccc(F)cc34)C[C@@H]2C)c1`, the growth is -60.5% (active) with NCI-H226 lung; -39.9% (active) with NCI-H322M lung; -17.2% (active) with NCI-H460 lung; -27.1% (active) in the test on HOP-92 NSCLC; -91.8% (active) with NCI-H522 lung; -58.5% (active) in the test on 786-0 renal. Besides, the growth is -88.5% (active) in the test with COLO 205 colon and -67.3% (active) with DU-145 prostate.

`C/C(=N\NC(N)=O)c1c(O)sc(=O)[nH]c1=O`: the growth was 101% in the test on NCI-H226 lung; 97.3% in the test with NCI-H322M lung; 106% in the test with NCI-H460 lung; 104% in the test on HOP-92 NSCLC; 98.7% with NCI-H522 lung; 98.4% in the test on A549/ATCC NSCLC. Besides, the growth is 104% in the test with 786-0 renal, 108% with COLO 205 colon and 110% in the test with DU-145 prostate.

Turning to `Clc1ccc2c(NCCCN3CCOCC3)c3oc4ccccc4c3nc2c1`, the growth in the test with NCI-H322M lung is 37.8%; in the test with HOP-62 NSCLC, 66.5%; in the test on NCI-H460 lung, 13.8%; with HOP-92 NSCLC, 48.7%; with NCI-H522 lung it was 43.1%; in the test on A549/ATCC NSCLC it was 44.3%. The figures for the growth with 786-0 renal, with COLO 205 colon and in the test on DU-145 prostate were 28.3%, 29.9% and 31.3%, respectively.

Turning to `CC(C)(C)Nc1nc2c(OCCc3ccccc3)cccn2c1-c1cccc(F)c1`, the growth is 20.1% with NCI-H322M lung; -33.2% (active) in the test with HOP-62 NSCLC; -11% (active) in the test with NCI-H460 lung; -27% (active) with HOP-92 NSCLC; -0.543% (active) with NCI-H522 lung; 12.3% in the test with A549/ATCC NSCLC. Besides, the growth in the test with 786-0 renal was 5.13% (active); with COLO 205 colon, -75% (active); in the test on DU-145 prostate it was 22.7%.

Consider `N#Cc1c(-c2ccc(Cl)cc2)nc(SCc2ccc(F)cc2)nc1N1CCNCC1`, for which the growth is 101% in the test with NCI-H226 lung; 76.7% with NCI-H322M lung; -70.2% (active) in the test with NCI-H460 lung; 6.64% (active) with HOP-92 NSCLC; 94.1% in the test with NCI-H522 lung; 60.2% with A549/ATCC NSCLC. Further, the growth in the test with 786-0 renal is 62.5%; in the test on COLO 205 colon it was -27.2% (active); in the test with DU-145 prostate, 61%.

Consider `COc1cc(-c2ccc3ncnc(NC(C)c4ccccc4)c3c2)cnc1OC` (stereo not given), for which the growth with NCI-H226 lung is 52.8%; with NCI-H322M lung it was 15.4%; in the test with NCI-H460 lung it was 64.5%; with HOP-92 NSCLC, 20.1%; in the test on NCI-H522 lung, 40.9%; with A549/ATCC NSCLC it was 41.9%. Further, the values for the growth with 786-0 renal, in the test on COLO 205 colon and with DU-145 prostate were 44.2%, 72.9% and 37.2%, respectively.

Turning to `CCOC(=O)c1c(Nc2ccccc2)nn2c(N)c(C#N)c(-c3ccc(OC)cc3)nc12`, the growth was 42.3% with NCI-H226 lung; 95.5% in the test with NCI-H322M lung; 61.5% in the test on NCI-H460 lung; 47% in the test on HOP-92 NSCLC; 83.3% in the test on NCI-H522 lung; 32.8% with 786-0 renal. Also, the results for the growth with COLO 205 colon and with DU-145 prostate were 96.3% and 66.3%, respectively.

For the molecule `CS(=O)(=O)c1ccc(-c2nc3ccccn3c2C=Nc2ccc(Cl)cc2)cc1`, the growth was 102% in the test with NCI-H226 lung; 76.7% in the test with NCI-H322M lung; 57.7% with NCI-H460 lung; 98.5% in the test with HOP-92 NSCLC; 58.6% in the test on NCI-H522 lung; 72.1% in the test with A549/ATCC NSCLC. Also, the growth in the test on 786-0 renal is 69.5%; in the test on COLO 205 colon, 99.6%; with DU-145 prostate, 61.3%.

Consider `COc1cc(-c2nc3ccc(-c4nnc(SCC(=O)Nc5ccc(C(=O)/C=C/c6ccc(Cl)cc6)cc5)o4)cc3[nH]2)cc(OC)c1OC`, for which the growth in the test with NCI-H226 lung is 91.7%; in the test with NCI-H322M lung it was 96.2%; in the test on NCI-H460 lung it was 105%; with HOP-92 NSCLC, 82.2%; with NCI-H522 lung, 92.6%; in the test with A549/ATCC NSCLC it was 101%. The growth is 90.8% in the test with 786-0 renal, 108% in the test on COLO 205 colon and 104% in the test on DU-145 prostate.
